Our source for the outcome and AC50 values is PubChem BioAssay (EPA / NIEHS).

By AC50 is commonly meant the concentration giving half of the maximal activity seen.

Calls of active or inactive are those of the source. The calls were made as follows: active = hit-call score of the fitted dose curve at least 0.9, where 1 is the maximum; inactive = score below 0.9.

Read-out in assay [1]: Transforming growth factor beta 1 (TGFb1), TGFB1 (gene 7040)
Put plainly: BSK_KF3CT_TGFb1: BioMAP Diversity Plus: KF3CT Assay for Transforming growth factor beta 1 (TGFb1) Biomarker Activity (AID 2283072). The settings on record: primary human keratinocytes with fibroblasts; actives raise or lower the signal. The method, boiled down:
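TGF-b1 ELISA on a 24 h dosed co-culture of human keratinocytes and foreskin fibroblasts; cytotoxicity tracked in parallel cultures by SRB staining.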

Read-out in assay [2]: Matrix Metallopeptidase 9 (MMP9), MMP9 (gene 4318)
Put plainly: BSK_KF3CT_MMP9: BioMAP Diversity Plus: KF3CT Assay for Matrix Metallopeptidase 9 (MMP9) Biomarker Activity (AID 2283074).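 As to AC50: MMP9 protein level quantified by ELISA in the co-culture.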 The settings on record: primary human keratinocytes with fibroblasts; actives raise or lower the signal. Put shortly:
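Values come from bidirectional fitting relative to DMSO of MMP-9 levels, which were measured by ELISA. Measurements were taken 24 h after chemical dosing of a keratinocyte and foreskin fibroblast co-culture.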

Read-out in assay [3]: urokinase plasminogen activator (uPA), PLAU (gene 5328)
Put plainly: BSK_KF3CT_uPA: BioMAP Diversity Plus: KF3CT Assay for urokinase plasminogen activator (uPA) Biomarker Activity (AID 2283075). The settings on record: primary human keratinocytes with fibroblasts; actives raise or lower the signal. The method, boiled down: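 Values derive from bidirectional fitting against DMSO controls. Keratinocyte/foreskin fibroblast co-cultures received chemical; 24 h later uPA was detected by ELISA, with SRB total-protein staining in parallel wells for overt cytotoxicity.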

Read-out in assay [4]: CD40, CD40 (gene 958)
Put plainly: BSK_LPS_CD40: BioMAP Diversity Plus: LPS Assay for CD40 Biomarker Activity (AID 2283076). The settings on record: primary human HUVEC with PBMC; actives raise or lower the signal. Put shortly: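 In the LPS system of human endothelial cells with peripheral blood mononuclear cells, CD40 levels were read by ELISA 24 h post-treatment. Signal changes in either direction were fitted against the DMSO baseline, with parallel SRB protein staining.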

Read-out in assay [5]: E-selectin (Homo sapiens) (UniProt P16581)
Put plainly: BSK_LPS_Eselectin: BioMAP Diversity Plus: LPS Assay for Eselectin Biomarker Activity (AID 2283077). The settings on record: primary human HUVEC with PBMC; actives raise or lower the signal. Put shortly:
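E-selectin ELISA on LPS-stimulated endothelial cell/PBMC co-cultures, read 24 h post-treatment; gains and losses fitted against DMSO. Parallel SRB staining (0.1% SRB after 10% TCA fixation, 560 nm) flags overt cytotoxicity.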

Read-out in assay [6]: Interleukin-8 (IL8), CXCL8 (gene 3576)
Put plainly: BSK_LPS_IL8: BioMAP Diversity Plus: LPS Assay for Interleukin-8 (IL8) Biomarker Activity (AID 2283078). The settings on record: primary human HUVEC with PBMC; actives raise or lower the signal. Put shortly:
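ELISA read-out of IL-8 after 24 h chemical treatment of LPS-activated endothelial/PBMC human primary co-cultures. Changes either up or down relative to DMSO; overt cytotoxicity checked by sulforhodamine B staining in parallel wells.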

A short description of assay [7]: BSK_LPS_SRB: Viability Assessment in the BioMAP Diversity Plus: LPS Assay (AID 2283079).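 Also: total protein by sulforhodamine B absorbance as a cytotoxicity measure; measured one day after compound addition; fitted in both directions against DMSO so loss or gain of signal counts.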 The settings on record: primary human HUVEC with PBMC. The method, boiled down:
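SRB viability endpoint: cells fixed with 10% TCA, stained with 0.1% SRB, read at 560 nm, 24 h post-dose. HUVEC/PBMC co-culture; signal change in either direction scored relative to DMSO.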

Read-out in assay [8]: Interleukin-1 alpha (IL1a), IL1A (gene 3552)
Put plainly: BSK_LPS_IL1a: BioMAP Diversity Plus: LPS Assay for Interleukin-1 alpha (IL1a) Biomarker Activity (AID 2283080). The settings on record: primary human HUVEC with PBMC; actives raise or lower the signal. Put shortly:
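Readout is IL-1a level by ELISA, 24 h post-dose, fitted as gain or loss relative to DMSO. System: LPS-activated human primary co-culture of vascular endothelium and peripheral blood mononuclear cells, with parallel SRB total-protein cytotoxicity.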

Read-out in assay [9]: Monocyte Chemoattractant Protein-1 (MCP1), CCL2 (gene 6347)
Nature of the assay: BSK_LPS_MCP1: BioMAP Diversity Plus: LPS Assay for Monocyte Chemoattractant Protein-1 (MCP1) Biomarker Activity (AID 2283081). The settings on record: primary human HUVEC with PBMC; actives raise or lower the signal. Put shortly: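 Secreted MCP-1 read by ELISA at 24 h post-dosing in an LPS-activated co-culture of endothelial cells with peripheral blood mononuclear cells. Fits run in both directions, DMSO as baseline; parallel SRB staining tracks overt cytotoxicity.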

Assay [10] can be described thus: BSK_LPS_PGE2: BioMAP Diversity Plus: LPS Assay for Prostaglandin E2 (PGE2) Biomarker Activity (AID 2283082).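 As to AC50: secreted prostaglandin E2 measured by ELISA in LPS-stimulated co-culture.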 The settings on record: primary human HUVEC with PBMC; actives raise or lower the signal. Put shortly:
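Primary human endothelial cells and blood mononuclear cells, co-cultured with LPS, receive test chemical; PGE2 ELISA follows at 24 h, with SRB-stained parallel cultures flagging cytotoxicity.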

Read-out in assay [11]: Macrophage colony-stimulating factor (MCSF), CSF1 (gene 1435)
Nature of the assay: BSK_LPS_MCSF: BioMAP Diversity Plus: LPS Assay for Macrophage colony-stimulating factor (MCSF) Biomarker Activity (AID 2283083). The settings on record: primary human HUVEC with PBMC; actives raise or lower the signal. Put shortly: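 Bidirectional fitting against DMSO was applied to M-CSF levels read by ELISA at 24 h post-dose. The system pairs human umbilical vein endothelium with peripheral blood mononuclear cells; parallel SRB staining tracked cytotoxicity.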

Read-out in assay [12]: Tissue Factor, F3 (gene 2152)
Nature of the assay: BSK_LPS_TissueFactor: BioMAP Diversity Plus: LPS Assay for Tissue Factor Biomarker Activity (AID 2283084). The settings on record: primary human HUVEC with PBMC; actives raise or lower the signal. The method, boiled down:
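Compound was added to an endothelial cell/PBMC co-culture, and after 24 h tissue factor (CD142) was read by ELISA. Gain or loss of signal was fitted against a DMSO baseline, and parallel SRB staining (560 nm) tracked overt cytotoxicity.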

Read-out in assay [13]: Tumor necrosis factor (Homo sapiens) (UniProt P01375)
Nature of the assay: BSK_LPS_TNFa: BioMAP Diversity Plus: LPS Assay for Tumour Necrosis Factor alpha (TNFa) Biomarker Activity (AID 2283085).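 As to AC50: TNFa protein level quantified by ELISA in the co-culture.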 The settings on record: primary human HUVEC with PBMC; actives raise or lower the signal. Put shortly: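 ELISA-based TNFa endpoint in a human endothelial–PBMC co-culture sampled 24 h post-exposure. Curves were fitted in both directions using DMSO as baseline of activity.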

Read-out in assay [14]: Vascular cell adhesion molecule 1 (VCAM1), VCAM1 (gene 7412)
Put plainly: BSK_LPS_VCAM1: BioMAP Diversity Plus: LPS Assay for Vascular cell adhesion molecule 1 (VCAM1) Biomarker Activity (AID 2283086). The settings on record: primary human HUVEC with PBMC; actives raise or lower the signal. The method, boiled down: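 Measured by ELISA: VCAM-1 in LPS-activated HUVEC/PBMC co-cultures 24 h after treatment. Values reflect bidirectional fitting with DMSO as baseline.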

Read-out in assay [15]: CD40, CD40 (gene 958)
Put plainly: BSK_SAg_CD40: BioMAP Diversity Plus: SAg Assay for CD40 Biomarker Activity (AID 2283088). The settings on record: primary human HUVEC with PBMC; actives raise or lower the signal. The method, boiled down: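 CD40 is measured by fluorescence ELISA in an endothelial/PBMC primary human co-culture at 24 h post-dose. Fitting is bidirectional, DMSO baseline. Parallel SRB staining (560 nm) flags cytotoxicity.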

Read-out in a further assay: CD69, CD69 (gene 969)
Put plainly: BSK_SAg_CD69: BioMAP Diversity Plus: SAg Assay for CD69 Biomarker Activity (AID 2283089). The settings on record: primary human HUVEC with PBMC; actives raise or lower the signal. The method, boiled down: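 Values derive from bidirectional fitting relative to DMSO vehicle. Cells: umbilical vein endothelium plus peripheral blood mononuclear cells, treated 24 h before fluorescent ELISA for CD69.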

Read-out in assay [16]: Monocyte Chemoattractant Protein-1 (MCP1), CCL2 (gene 6347)
Put plainly: BSK_SAg_MCP1: BioMAP Diversity Plus: SAg Assay for Monocyte Chemoattractant Protein-1 (MCP1) Biomarker Activity (AID 2283090). The settings on record: primary human HUVEC with PBMC; actives raise or lower the signal. The method, boiled down: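 Values derive from bidirectional fitting of ELISA-measured MCP1 against DMSO controls. Readings were taken 24 h after dosing human vascular endothelial cells co-cultured with peripheral blood mononuclear cells under superantigen stimulation.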

Read-out in assay [17]: E-selectin (Homo sapiens) (UniProt P16581)
Put plainly: BSK_SAg_Eselectin: BioMAP Diversity Plus: SAg Assay for Eselectin Biomarker Activity (AID 2283091). The settings on record: primary human HUVEC with PBMC; actives raise or lower the signal. The method, boiled down: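 Cell-surface E-selectin is read by ELISA at 24 h in the SAg co-culture of HUVEC and PBMC. Curves are fitted in both directions relative to DMSO. Parallel SRB total-protein staining tracks overt toxicity.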

Chain of Tumor necrosis factor (Homo sapiens) (P01375 whole entry, looked up): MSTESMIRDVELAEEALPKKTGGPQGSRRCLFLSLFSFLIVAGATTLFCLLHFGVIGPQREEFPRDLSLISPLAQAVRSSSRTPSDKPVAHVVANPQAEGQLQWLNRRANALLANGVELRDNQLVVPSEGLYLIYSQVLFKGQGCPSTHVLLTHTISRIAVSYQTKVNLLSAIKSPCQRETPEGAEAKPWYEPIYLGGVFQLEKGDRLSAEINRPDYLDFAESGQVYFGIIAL
Chain of E-selectin (Homo sapiens) (P16581 whole entry, looked up): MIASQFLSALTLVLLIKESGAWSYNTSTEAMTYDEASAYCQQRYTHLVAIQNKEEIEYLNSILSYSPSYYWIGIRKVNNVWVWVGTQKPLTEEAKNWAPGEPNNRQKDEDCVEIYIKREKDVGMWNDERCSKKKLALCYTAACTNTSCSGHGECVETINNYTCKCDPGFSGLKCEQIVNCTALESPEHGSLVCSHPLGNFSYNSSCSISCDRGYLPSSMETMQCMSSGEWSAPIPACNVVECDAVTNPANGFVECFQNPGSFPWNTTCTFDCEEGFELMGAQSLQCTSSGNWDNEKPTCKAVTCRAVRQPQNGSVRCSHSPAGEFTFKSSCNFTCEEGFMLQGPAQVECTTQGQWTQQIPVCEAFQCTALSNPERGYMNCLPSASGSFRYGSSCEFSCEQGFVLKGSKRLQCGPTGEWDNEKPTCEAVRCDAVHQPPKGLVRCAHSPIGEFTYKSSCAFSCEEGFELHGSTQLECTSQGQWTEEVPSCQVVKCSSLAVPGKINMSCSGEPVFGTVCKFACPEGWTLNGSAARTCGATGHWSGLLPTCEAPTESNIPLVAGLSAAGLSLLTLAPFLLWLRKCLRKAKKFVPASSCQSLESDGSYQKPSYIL

On to `CC(C)(C)C(=O)C(Oc1ccc(Cl)cc1)n1cncn1` (configuration not stated), for which the outcome in assay [1] was “inactive”; in assay [2], “inactive”; in assay [3] it was “inactive”; with CD40, CD40 (gene 958) [4], “inactive”; in [5], “inactive”; in assay [6] it was “inactive”. The result in assay [7], in [8], in [9], in assay [10], in assay [11] and in assay [12] was inactive. Also, the outcome was “inactive” in [13]; “inactive” in assay [14]; “inactive” with CD40, CD40 (gene 958) [15]; “inactive” with CD69, CD69 (gene 969); “inactive” in assay [16]; “inactive” in assay [17].
With `CC(C)N1C(=O)c2ccccc2NS1(=O)=O`, the outcome is “inactive” in assay [1]; “inactive” in assay [2]; “inactive” in [3]; “inactive” in the assay with CD40, CD40 (gene 958) [4]; “inactive” in [5]; “inactive” in assay [6]. For the same compound, the result in [7], in assay [8], in [9], in assay [10], in [11] and in assay [12] was inactive. For the same compound, the outcome in [13] is “inactive”; in assay [14], “inactive”; in the assay with CD40, CD40 (gene 958) [15], “inactive”; in [16], “inactive”; in assay [17] it was “inactive”.
`COc1ccc(-c2ccccc2)cc1NNC(=O)OC(C)C`: the outcome in [1] is “inactive”; in assay [2], “inactive”; in assay [3], “inactive”; with CD40, CD40 (gene 958) [4], “inactive”; in assay [5] it was “inactive”; in assay [6], “inactive”. Also, the outcome in assay [7], in assay [8], in assay [9], in assay [11], in assay [12] and in assay [14] was inactive. The outcome with CD40, CD40 (gene 958) [15] is “inactive”; with CD69, CD69 (gene 969) it was “inactive”; in assay [16], “inactive”; in assay [17] it was “inactive”. Further, the AC50 is 1.84 µM (active) in assay [10] and 4.44 µM (active) in assay [13].
Consider `O=C1C2CC=CCC2C(=O)N1SC(Cl)(Cl)Cl` (configuration not stated), for which the AC50 in assay [2] was 8.54 µM (active); in the assay with CD40, CD40 (gene 958) [4], 22.3 µM (active); in assay [5] it was 29.5 µM (active); in assay [6], 25.2 µM (active); in assay [11] it was 29 µM (active); in [12], 31.4 µM (active). The values for the AC50 in [13], in [14] and in assay [17] were 36.6 µM (active), 14.3 µM (active) and 26.2 µM (active), respectively. For the same compound, the outcome in [7] is “inactive”; in assay [8], “inactive”; in [9], “inactive”; in [10] it was “inactive”; in the assay with CD40, CD40 (gene 958) [15], “inactive”.
Consider `CCNP(=S)(OC)O/C(C)=C/C(=O)OC(C)C` (configuration not stated), for which the outcome is “inactive” in assay [1]; “inactive” in [2]; “inactive” in assay [3]; “inactive” with CD40, CD40 (gene 958) [4]; “inactive” in [5]; “inactive” in assay [6]. Also, the result in assay [7], in [8], in assay [9], in [10], in assay [11] and in assay [12] was inactive. The outcome in assay [13] was “inactive”; in assay [14] it was “inactive”; with CD40, CD40 (gene 958) [15], “inactive”; in the assay with CD69, CD69 (gene 969), “inactive”; in assay [16], “inactive”; in [17] it was “inactive”.
Consider `CCNC(=O)NC(=O)C(C#N)=NOC`, for which the outcome was “inactive” in [1]; “inactive” in assay [2]; “inactive” in assay [3]; “inactive” in the assay with CD40, CD40 (gene 958) [4]; “inactive” in assay [5]; “inactive” in assay [6]. Also, the outcome in assay [7], in [8], in assay [9], in [10], in assay [11] and in assay [12] was inactive. For the same compound, the outcome in [13] is “inactive”; in [14], “inactive”; with CD40, CD40 (gene 958) [15] it was “inactive”; in assay [16], “inactive”; in assay [17], “inactive”.
